# Assay outcomes (PubChem BioAssay)
# The list is not random: actives were taken first. Their share in the collection is about 3%.
# PAX8 reporter = lowers PAX8-driven luciferase in RMG-I cells | RMG-I TPO-luciferase reporter, SteadyGlo, 24 h | inhibition, % at 12.6 µM | 1.2% of 360,000 active;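 active means mean replicate inhibition at least 60% with every replicate also reaching 60%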;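 further: luciferase light reporting Pax8 driven TPO promoter activity; plate controls were median of neutral control wells for no effect and mitoxantrone controls for full effect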
# EWS-Fli inh = EWS/Fli transcriptional activity inhibition; 0.67% of 350,000 active; A673 NR0B1-luciferase reporter, viability-normalised; AID 651661; inhibition, % at 12.6 µM;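 active means mean inhibition of at least 50% after viability correction, with every replicate also passing that limit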;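 further: firefly luciferase signal divided by Alamar Blue viability fluorescence both relative to DMSO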
# TRPM1 prom inh = MITF TRPM1 promoter inhibition in SK-MEL-5 cells; SK-MEL-5 TRPM1 promoter luciferase, 24 h; inhibition, % at 12.5 µM; 0.83% of 330,000 active; AID 488899;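 active means mean inhibition across replicates of 60% or more, whatever share of single replicates reaches that level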
# Shn3 inh set2 = inhibitors of Schnurri-3 3'UTR reporter in osteoblasts; AID 588674; inhibition, % at 12.5 µM; Clone20 osteoblast Shn3 3'UTR firefly luciferase, 24 h; 0.52% of 360,000 active;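 active means mean inhibition of at least 75% with every replicate also reaching 75%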;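 further: 0% = median of neutral control wells and 100% = pilot-screen positive control compound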
# Peg3 promoter = Peg3 promoter activity inhibition | HeLa PEG-Prom luciferase reporter, luminescence, overnight | AID 588405 | inhibition, % at 20 µM | 1.7% of 360,000 active;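 active means inhibition of at least 50% at 20 µM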
# ABHD5 PLIN5 PPI = ABHD5-PLIN5 protein interaction inhibition. Split G. princeps luciferase complementation, luminescence, 4 h. inhibition, % at 4 µM. 0.78% of 360,000 active. AID 602281;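 active means inhibition above the mean inhibition across every tested compound plus 3 SD, cut at about 22% in these data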;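 further: 0% = DMSO only wells and the 100% control is not disclosed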
# ABHD5 PLIN5 conf = ABHD5-PLIN5 interaction inhibition, confirmed; shares compounds with ABHD5 PLIN5 PPI; biochemical ABHD5-PLIN5 interaction, luminescence; inhibition, % at 4 µM; 67% of 2,200 active; AID 651612; in the data active means inhibition above about 23%;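 further: 0% = DMSO vehicle wells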
# HNF4 split-luc = counter-screen for ABHD5-PLIN5 inhibitors: HNF4 split-luciferase; shares compounds with ABHD5 PLIN5 PPI; HNF4 dimerization, luminescence, biochemical; inhibition, % at 4 µM; 77% of 2,200 active; AID 651674;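 active means mean inhibition across replicate wells exceeding the computed hit threshold, cut at about 13% in these data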;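 further: light from luciferase halves that rejoin when HNF4 fusion proteins dimerize; 0% = DMSO only wells and the 100% control is not given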
# Target sequence (P41235 whole entry, looked up, the tested form may be a part): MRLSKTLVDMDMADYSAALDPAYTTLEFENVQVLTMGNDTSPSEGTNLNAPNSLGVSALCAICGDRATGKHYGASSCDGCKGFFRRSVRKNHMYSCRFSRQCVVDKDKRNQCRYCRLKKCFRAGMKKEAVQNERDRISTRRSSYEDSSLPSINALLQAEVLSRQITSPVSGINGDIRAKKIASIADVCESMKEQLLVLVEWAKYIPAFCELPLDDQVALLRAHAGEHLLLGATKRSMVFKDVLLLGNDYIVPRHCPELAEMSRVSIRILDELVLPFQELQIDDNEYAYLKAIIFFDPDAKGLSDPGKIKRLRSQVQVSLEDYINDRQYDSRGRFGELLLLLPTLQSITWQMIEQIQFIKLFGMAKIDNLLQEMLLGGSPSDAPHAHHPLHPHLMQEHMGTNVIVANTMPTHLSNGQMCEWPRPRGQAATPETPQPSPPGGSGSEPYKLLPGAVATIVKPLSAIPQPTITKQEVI
# * marks the source's active call; other numbers are inactive results; x = no result shown.
SMILES,PAX8 reporter,EWS-Fli inh,TRPM1 prom inh,Shn3 inh set2,Peg3 promoter,ABHD5 PLIN5 PPI,ABHD5 PLIN5 conf,HNF4 split-luc
COCC(=O)Nc1ccc2c(c1)C(=O)N(C)[C@H]1CC[C@H](CC(=O)NCc3ccccc3F)O[C@@H]1CO2,-22,-4,x,x,x,x,x,x
CSc1ncc(Cl)c(C(=O)Nc2cccc(C)c2)n1,-14,x,14,-13,4,1,x,x
CCCc1cn(CC[C@H]2CC[C@@H](NS(=O)(=O)c3ccc(-c4ccccc4)cc3)[C@@H](CO)O2)nn1,6,8,x,x,x,x,x,x
CCC(=O)N(C)C[C@@H]1Oc2cc(-c3ccccc3OC)ccc2S(=O)(=O)N([C@@H](C)CO)C[C@H]1C,-11,0,x,x,x,x,x,x
O=C(CN1C(=O)c2ccccc2S1(=O)=O)c1ccc(O)c(O)c1,-4,22,17,x,1,-2,x,x
Clc1ccc(-c2nc(-c3ccncc3)no2)c(Cl)c1,-185,-56,-76,-110,-198,-4,x,x
Cc1noc(C)c1NC(=O)N(C)C[C@H]1OCCCC[C@H](C)Oc2ccc(NS(=O)(=O)c3c(C)noc3C)cc2C(=O)N([C@@H](C)CO)C[C@@H]1C,-8,-1,x,x,x,x,x,x
Cc1cc(C)c(C(=O)COc2cccnc2[N+](=O)[O-])cc1C,x,x,18,6,31,-3,x,x
CCN(CC)Cc1cc(Nc2c3ccccc3nc3c4ccccc4n(C)c23)cc(CN(CC)CC)c1O,16,-3,78*,-2,102*,27*,44*,29*
O=[N+]([O-])c1ccc(N2CCc3ccccc3C2)cc1,-28,-55,-13,-17,-70,31*,60*,58*
CC1(C)CC(=O)C2=C(C1)OC1=C(C(=O)CC(C)(C)C1)C2c1ccc(O)c([N+](=O)[O-])c1,0,-5,5,4,16,0,x,x
C[C@H](CO)N1C[C@H](C)[C@@H](CN(C)Cc2ccncc2)Oc2ncc(C#CC3CCCC3)cc2C1=O,-5,3,x,x,x,x,x,x
O=c1[nH]c(C2CCN(S(=O)(=O)c3ccc(S(=O)(=O)NC4CC4)cc3)CC2)nc2c1nnn2Cc1ccc(F)cc1,-7,13,18,-3,24,28*,48*,3
COc1cc(CN2CCCC(C(=O)c3ccc4c5c(cccc35)CC4)C2)cc(OC)c1O (stereo not given),17,-11,3,-8,6,29*,15,40*
Cc1scc(C(=O)NCc2ccco2)c1-c1ccccc1,x,x,10,-28,25,28*,23*,22*
C=CCC(Nc1ccccc1)C12C=CC(O1)C(C(=O)OC)=C2C(=O)OC (stereo not given),x,x,80*,35,92*,26*,86*,90*
Cc1cccnc1NC(=O)C1CCN(S(=O)(=O)c2c(C)noc2/C=C/c2ccco2)CC1,17,x,-3,-9,6,6,x,x
Cc1ccc(C(=O)N/C(=C\c2ccc(-c3ccc(Br)cc3)o2)C(=O)NCCCN(C)C)cc1,95*,51*,107*,6,109*,36*,21,2
COc1ccc(S(=O)(=O)N(C)C[C@H]2OCCCC[C@H](C)Oc3ccc(NC(=O)Nc4cccc5ccccc45)cc3C(=O)N([C@@H](C)CO)C[C@H]2C)cc1,8,-8,x,x,x,x,x,x
C[C@@H]1CN([C@H](C)CO)C(=O)c2cc(NS(=O)(=O)c3ccccc3)ccc2O[C@@H](C)CCCCO[C@@H]1CN(C)C,2,-2,x,x,x,x,x,x
Cc1ccc(-c2nc3cnccn3c2Nc2c(C)cccc2C)o1,19,3,-1,15,102*,38*,30*,94*
CCc1ccc(/C=C2/Sc3ccccc3N(CC(=O)NCCCN3CCOCC3)C2=O)cc1,10,-15,-52,-12,-15,-5,x,x
Cc1ccc(-c2csc3ncn(-n4c(C)ccc4C)c(=O)c23)o1,x,x,-3,-4,-7,27*,6,33*
O=C(Nc1ccccc1)c1ccc2nc(-c3ccco3)c(-c3ccco3)nc2c1,x,x,-11,8,26,30*,49*,32*
COc1ccc2c(c1)/C(=C\c1cccc(/C=C3/C(=O)Nc4ccc(OC)cc43)n1)C(=O)N2,27,67*,98*,96*,107*,51*,100*,98*
SMILES,PAX8 reporter,EWS-Fli inh,TRPM1 prom inh,Shn3 inh set2,Peg3 promoter,ABHD5 PLIN5 PPI,ABHD5 PLIN5 conf,HNF4 split-luc
O=C(C=Cc1ccccn1)c1ccccc1O,-13,2,88*,-17,98*,67*,99*,89*
CN1CCN(CCCNC(=O)c2ccc(/C=C3\Sc4ccccc4N(Cc4ccccc4F)C3=O)cc2)CC1,-1,8,-9,-2,74*,33*,5,-6
CCCCC(=O)NC(c1ccc(N(C)C)cc1)c1ccc2cccnc2c1O (stereo not given),86*,42,61*,93*,44,23*,17,4
O=C(C1CCCC1)N1CC2(C1)[C@@H](c1ccccc1)[C@@H](CO)N2C(=O)c1cccnc1,x,-7,x,x,x,x,x,x
O=C(NCCCO)c1ccc2nc(-c3ccco3)c(-c3ccco3)nc2c1,-2,-6,8,-14,-18,25*,67*,68*
N#C[C@@H]1N[C@@H](CO)[C@@H]1c1ccc(C#CC2CCCCC2)cc1,-12,-19,x,x,x,x,x,x
C[C@@H]1CN([C@H](C)CO)C(=O)c2ccccc2-c2ccccc2CO[C@@H]1CN(C)C(=O)Nc1ccc2c(c1)OCO2,-12,-9,x,x,x,x,x,x
CC(C)c1onc(C(=O)N2CCN(c3ccccc3)CC2)c1[N+](=O)[O-],10,6,-2,7,-8,-3,x,x
CCCC(=O)Nc1ccc2c(c1)C(=O)N(C)[C@@H]1CC[C@@H](CC(=O)NCCc3ccccc3)O[C@@H]1CO2,0,-6,x,x,x,x,x,x
COC(=O)c1ccsc1NC(=O)CS(=O)(=O)c1ccccc1,-11,6,-12,-6,-12,-14,x,x
COc1ccc(S(=O)(=O)N(C)C[C@H]2Oc3ccc(NC(=O)Nc4ccc5c(c4)OCO5)cc3C(=O)N([C@H](C)CO)C[C@H]2C)cc1,x,-5,x,x,x,x,x,x
O=C1C=CC(O)(c2cc(=O)c3c(O)cc(O)cc3o2)C=C1,89*,73*,80*,97*,84*,89*,101*,106*
CC1CC2(CCCC2)Nc2ccc(F)cc21 (stereo not given),6,5,3,7,5,-6,x,x
Cc1cccc(N2C(=O)CC(Sc3nc(C)cc(C)n3)C2=O)c1 (stereo not given),x,x,-8,-4,11,0,x,x
CC(CCc1ccco1)NC(=O)CCc1nnc2ccc(NCc3ccccc3Cl)nn12 (stereo not given),18,3,-2,-11,15,43*,40*,x
O=c1[nH]c(C2CCN(S(=O)(=O)c3ccc(S(=O)(=O)NC4CC4)cc3)CC2)nc2c1nnn2Cc1ccccc1,0,3,7,-5,24,3,x,x
Cc1ccc(C(=O)NCCN2C3=NC[C@H](Cc4ccc(O)cc4)N3C[C@H]2Cc2ccc(O)cc2)cc1Br,-13,13,3,-15,-4,16,x,x
CC1=CC(=O)C=CC1=Nc1ccc(N(C)C)cc1,10,5,x,18,-4,86*,98*,113*
